# Data as given in ChEMBL document CHEMBL1157539, “Thousands of chemical starting points for antimalarial lead identification” (Nature, 2010).
# Key:
# Format in all cases: functional
# Plasmodium falciparum [1] = assay: GSK_TCMDC: Inhibition of Plasmodium falciparum 3D7 in whole red blood cells, using parasite LDH activity as an index of growth. Test compounds present at 2uM
# Plasmodium falciparum [2] = assay: GSK_TCMDC: Inhibition of Plasmodium falciparum Dd2 in whole red blood cells, using parasite LDH activity as an index of growth. Test compounds present at 2uM
# HepG2 = assay: GSK_TCMDC: Percent inhibition of human HepG2 cell line. Test compounds present at 10uM.
SMILES,Inhibition (Plasmodium falciparum [1]) [%],Inhibition (Plasmodium falciparum [2]) [%],Inhibition (HepG2) [%]
CCc1cccc(OCC2CCCN(c3ccc(C(=O)NC4CC4)cn3)C2)c1 (stereo not drawn),94,73,0
Cl.Cn1ncc2c3c(CCN4CCC(NCc5cc6c(cn5)OCC6)CC4)c(Cl)cnc3ccc21,94,0,4
O=C(Nc1ccc(Cl)cc1)Nc1cccc(CCNCc2ccccc2)c1.O=C(O)C(F)(F)F,100,12,16
COc1cccc(C(=O)Nc2nonc2-c2ccc(OC)c(OC)c2)c1,97,50,7
CC1(C)N=C(N)N=C(N)N1c1ccc(Cl)cc1.O=C(O)c1cc2ccccc2c(Cc2c(O)c(C(=O)O)cc3ccccc23)c1O,95,4,42
COc1ccccc1COc1c(C)nc(N)nc1N.Cl,98,1,32
Cc1cc(C(=O)OCC(=O)Nc2c(C)n(C)n(-c3ccccc3)c2=O)c(C)n1-c1ccc(F)cc1,100,99,0
Cc1cc2nc(-c3cc(Br)ccc3O)c(-c3cc(Br)ccc3O)nc2cc1C,96,12,2
Cn1cncc1-c1ccc2c(-c3ccsc3)cnc(N)c2c1,97,72,41
O=S(=O)(Nc1cccc(F)c1CNCc1ccccn1)c1ccc(Cl)c(Cl)c1,92,34,45
CCOC(=O)C1=C(C)N=c2sc(=Cc3cc(Cl)ccc3O)c(=O)n2C1c1ccc2c(c1)OCO2 (stereo not drawn),96,91,0
O=C(/C=C/c1ccc(Cl)c(Cl)c1)N1CCC(CCCN2CCC(c3c[nH]c4ccccc34)CC2)CC1,100,45,44
CCn1ccc2c(N3CCCC3=O)cc(C(=O)N[C@@H](Cc3ccccc3)[C@H](O)CNC(C)(C)CCCC(C)C)cc21,96,98,11
CC(=O)N(C)c1ccc(C(=O)Nc2cccc(-c3cccc(-c4nc5cc(C(F)(F)F)ccc5[nH]4)c3)c2)cc1,96,29,31
Cc1cc(N/N=C/c2ccccc2[N+](=O)[O-])c2cc(C(F)(F)F)ccc2n1,97,39,0
Cc1cccc2nc(-c3cccc(-c4cccc(C(=O)NCc5nccn5C)c4)c3)[nH]c12,99,50,22
O=C(Nc1ccc(Cn2ncc(N3CCCNCC3)c(Cl)c2=O)cc1)Nc1cccc(SC(F)(F)F)c1.O=C(O)C(F)(F)F,92,33,12
CCCCCCNC(=O)C(N)CCCC(N)C(=O)NCCCCCC.Cc1ccc(S(=O)(=O)O)cc1 (stereo not drawn),99,0,0
Cc1oc(-c2ccc(Cl)cc2)cc1C(=O)NCCC1CCN(CCCCCNC(=O)/C=C/c2ccc(Cl)c(Cl)c2)CC1,100,88,100
Cc1cc(N/N=C/c2ccccc2[N+](=O)[O-])c2cc(F)ccc2n1,100,100,18
COc1ccc2c(c1)nc(CNC(=N)N)n2Cc1ccc(Cl)cc1.Cl,100,99,12
